Assay results as given in PubChem BioAssay AID1508608 (The Scripps Research Institute Molecular Screening Center, 2020).
The whole screen tested about 2,300 compounds, of which about 20 (0.9%) were called active.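 How the source made its calls: active means mean activation across replicates above 26.72%, the hit cutoff set for this confirmation screen; inactive means the rest.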 The sample as a whole holds a higher share of actives than the screen did.

biological target: G-protein coupled receptor 151 (Homo sapiens) (UniProt Q8TDV0); experiment: GPR151 activators, triplicate retest, confirmation, cell-based, PathHunter beta-arrestin, luminescence, set 2 (AID 1508608); details: GPR151 PathHunter beta-arrestin cells, 90 min, at 11.2 µM, stronger effect = higher value, 100% = signal from added EA reagent;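 further: 0% = plate median of compound wells and 100% = EA reagent high control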
Sequence (Q8TDV0 whole entry, looked up): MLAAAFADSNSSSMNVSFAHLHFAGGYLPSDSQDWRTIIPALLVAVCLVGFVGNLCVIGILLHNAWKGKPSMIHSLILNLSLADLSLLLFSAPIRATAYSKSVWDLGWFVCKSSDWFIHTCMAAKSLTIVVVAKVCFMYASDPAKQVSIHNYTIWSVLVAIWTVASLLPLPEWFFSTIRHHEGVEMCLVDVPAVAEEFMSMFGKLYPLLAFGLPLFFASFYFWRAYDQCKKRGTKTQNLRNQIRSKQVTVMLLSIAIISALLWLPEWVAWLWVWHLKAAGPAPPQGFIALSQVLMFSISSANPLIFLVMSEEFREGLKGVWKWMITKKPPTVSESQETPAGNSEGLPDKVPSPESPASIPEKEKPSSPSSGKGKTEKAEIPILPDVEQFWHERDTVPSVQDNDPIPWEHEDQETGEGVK

Row | SMILES | activation
1 | C#CCOc1c(Br)cc(C=O)cc1OC | -0.43% (inactive)
2 | CCN(CC)S(=O)(=O)c1ccc(-c2csc(=Nc3ccccc3OC)n2CC)cc1 | 28.4% (active)
3 | CNc1nc2c(-c3ccc(Cl)cc3)nnn2c2ccccc12 | 16.9% (inactive)
4 | CCCc1c(C)nc2c(C(=O)NCc3ccc(F)cc3)c[nH]n2c1=O | 4.27% (inactive)
5 | O=C(CCNS(=O)(=O)c1ccc2[nH]c(=O)ccc2c1)N1CCC(N2CCCCC2)CC1 | -4.32% (inactive)
6 | CCc1c(C)nc2c(C(=O)NCCc3ccccc3)c[nH]n2c1=O | 1.59% (inactive)
7 | CC(=O)Cc1nsc(Nc2ccc(C)c(Cl)c2)n1 | 3.54% (inactive)
8 | Cc1noc(C)c1S(=O)(=O)N1CCC(C(=O)N2CCCCC2C)CC1 (stereo not drawn) | -1.12% (inactive)
9 | COc1ccc(-c2onc(C(F)(F)F)c2-c2ccc(Cl)cc2)c(O)c1 | 0.9% (inactive)
10 | CC(C)CC(NC(=O)C(C)NC(=O)CNC(=O)C(NC=O)C(C)C)C(=O)NC(C)C(=O)NC(C(=O)NC(C(=O)NC(C(=O)NC(Cc1c[nH]c2ccccc12)C(=O)NC(CC(C)C)C(=O)NC(Cc1c[nH]c2ccccc12)C(=O)NC(CC(C)C)C(=O)NC(Cc1c[nH]c2ccccc12)C(=O)NC(CC(C)C)C(=O)NC(Cc1c[nH]c2ccccc12)C(=O)NCCO)C(C)C)C(C)C)C(C)C (stereo not drawn) | 101% (active)
11 | Cc1sc2ncn(CC(=O)Nc3ccc(Oc4ccc(Cl)cc4)cc3)c(=O)c2c1C | 2.02% (inactive)
12 | CC(NC(=O)c1ccco1)c1nnc2n1CCN(Cc1cccc(F)c1)CC2 (stereo not drawn) | 17.5% (inactive)
13 | CCCCNC(=O)c1ccc2c(c1)ncn2-c1cc(OC)c(OC)c(OC)c1 | 3.91% (inactive)
14 | CC(C(=O)O)n1ncn2cccc2c1=O (stereo not drawn) | 0.45% (inactive)
15 | CCCOC1CCCN(Cc2c(C(=O)N(C)CCc3ccccc3)nc3sccn23)C1 (stereo not drawn) | 6.38% (inactive)
16 | O=C(NCCC12CC3CC(CC(C3)C1)C2)c1cc([N+](=O)[O-])ccc1N1CCOCC1 | 6.89% (inactive)
17 | CC1CCCN(C(=O)C(=O)N2CCCC(C)C2)C1 (stereo not drawn) | 3.28% (inactive)
18 | CC(=O)c1ccc(N2C(=O)c3ccc(Oc4ccc([N+](=O)[O-])cc4[N+](=O)[O-])cc3C2=O)cc1 | -8.73% (inactive)
19 | CCn1c(=S)sc2c(=O)[nH]c(C)nc21 | -7.13% (inactive)
20 | CC(C)C(NS(=O)(=O)c1cccc2nsnc12)C(=O)NC1CCCC1 (stereo not drawn) | -3.04% (inactive)
21 | COc1ccccc1-c1nnc(C2CCN(S(=O)(=O)c3cccc(C#N)c3)CC2)o1 | -0.51% (inactive)
22 | CCC[n+]1c(/C=C2\Sc3ccccc3N2CC)ccc2ccccc21 | 15.4% (inactive)

Row | SMILES | activation
23 | Cc1cccc(-c2nc3ccccc3c(=O)n2Cc2ccccc2C)c1 | 1.61% (inactive)
24 | COc1ccc(NC(=O)C(C)N(c2ccc(Oc3ccccc3)cc2)S(C)(=O)=O)cc1 (stereo not drawn) | 1.83% (inactive)
25 | COc1cc(NC(=O)c2nn3c(C(F)(F)F)cc(-c4ccco4)nc3c2Cl)c(OC)cc1Cl | -0.24% (inactive)
26 | N/C(=N\OC(=O)CCCN1C(=O)c2ccccc2C1=O)c1ccccn1 | 10.3% (inactive)
27 | O=C1C2CCCN2C(c2ccco2)N1c1ccc(F)cc1 (stereo not drawn) | 2.43% (inactive)
28 | CCOc1ccc(C(=O)Nc2nc(-c3ccc(CC)cc3)cs2)cc1 | 4.71% (inactive)
29 | COc1ccc(-c2cc3ccc(OC(C)C(=O)O)cc3oc2=O)cc1 (stereo not drawn) | -10.8% (inactive)
30 | N=C(N)SCc1csc2c1CCCC2 | 1.33% (inactive)
31 | Cn1ncc2c(NCCc3ccc(Cl)cc3Cl)ncnc21 | 27.9% (active)
32 | Clc1ccc(-n2ncc3c(NCc4ccco4)ncnc32)cc1 | 3.54% (inactive)
33 | O=C(O)c1c(CNCCCSC2CCCCC2)c2ccccc2n1Cc1ccccc1 | 3.46% (inactive)
34 | CCOc1cc(OCC)cc(C(=O)Nc2ccc(Br)cn2)c1 | 8.34% (inactive)
35 | CC(C)CCN1C(=O)C(C)(C)COc2cc(NC(=O)c3ccc4c(c3)OCO4)ccc21 | -3.7% (inactive)
36 | CCOC(=O)CCN(Cc1ccccc1F)S(=O)(=O)c1ccc([N+](=O)[O-])cc1 | -3.3% (inactive)
37 | Cc1ccc(O)c(NC(=O)COCc2cc(-c3ccc(F)cc3)on2)c1 | -1.43% (inactive)
38 | COc1ccc(CCNC(=O)/C=C\C(=O)O)cc1OC | 1.57% (inactive)
39 | c1ccc(Oc2nc(NC3CC3)c3ncn(-c4ccsc4)c3n2)cc1 | 38.7% (active)
40 | CCOc1ccc(/C=N/NC(=O)c2ccccc2OC(C)C)cc1O | -4.49% (inactive)
41 | O=C(CCC(=O)Nc1ccc(F)cc1)N/N=C/c1cccc([N+](=O)[O-])c1 | 4.76% (inactive)
42 | CC(C)c1ccc(/C=N\NC(=O)Cn2c(-c3nonc3N)nc3ccccc32)cc1 | 0.86% (inactive)
43 | COC(=O)C1=C(C)NC(=O)NC1c1cc(OC)ccc1OC (stereo not drawn) | 0.35% (inactive)
44 | CC(=O)C1C(c2cccc([N+](=O)[O-])c2)c2c(n[nH]c2C)CC1(C)O (stereo not drawn) | 0.19% (inactive)

Row | SMILES | activation
45 | O=C(NCCc1ccccc1)c1cc(S(=O)(=O)N2CCOCC2)ccc1F | -1.01% (inactive)
46 | COc1ccc(CCN2C(=O)c3cccnc3C2=O)cc1OC | 2.67% (inactive)
47 | CC1=NN(c2ccccc2)C(=O)/C1=C\c1ccc([N+](=O)[O-])cc1 | -3.53% (inactive)
48 | CCCc1[nH]n(-c2ccc(F)cc2)c(=O)c1C=Nc1ccc(OCC)cc1 | -1.39% (inactive)
49 | CC(C)c1ccc(Cn2ccc3c4c(N)nc(NC5CC5)nc4ccc32)cc1 | 104% (active)
50 | COc1ccc(CCNc2ccnc(Nc3ccc(N4CCOCC4)cc3)n2)cc1 | 28.5% (active)
51 | CCC1CN(CCNC(=O)c2scc3c2OCCO3)Cc2cc(OC)ccc2O1 (stereo not drawn) | 6.33% (inactive)
52 | FC(F)(F)c1nc(Nc2ccccc2Cl)sc1-c1ccccc1 | 4.88% (inactive)
53 | Cc1ccc(S(=O)(=O)N(CC(=O)N2CCOCC2)CC(=O)N2CCOCC2)cc1 | 7.51% (inactive)
54 | CCC(C)NC(=O)c1ccc(-n2c(=S)[nH]c3ccccc3c2=O)cc1 (stereo not drawn) | 7.03% (inactive)
55 | COc1ccc(CCNc2ncnc3c2oc2ccccc23)cc1OC | 44.3% (active)
56 | COc1ccccc1C(=O)NC(C)C(c1cccs1)N1CCOCC1 (stereo not drawn) | -5.85% (inactive)
57 | O=c1c2sc3ccccc3c2n(CCN2CCOCC2)c(=O)n1Cc1ccccn1 | 1.89% (inactive)
58 | CNS(=O)(=O)c1cc(-c2nnc(NCc3nc4ccccc4[nH]3)c3ccccc23)ccc1C | 0.28% (inactive)
59 | CCOc1ccc(-c2cc(C(=O)N/N=C/c3ccc(O)c(OCC)c3)[nH]n2)cc1 | -0.84% (inactive)
60 | CC(=O)Oc1ccccc1N1C(=O)c2cccc([N+](=O)[O-])c2C1=O | 28.3% (active)
61 | COc1ccccc1OCC(=O)n1nc(C)cc1C | -1.85% (inactive)
62 | CC(C)C[C@@H]1NC(=O)[C@H]2CN(Cc3cn(C)nc3-c3ccccc3)CCN2C1=O | 3.84% (inactive)
63 | CC1=C(C(=O)OCc2ccco2)C(c2ccc(F)cc2)NC(=O)N1 (stereo not drawn) | 3.69% (inactive)
64 | COc1ccc(CCNc2ccnc(Nc3ccc(-n4ccnc4)cc3)n2)cc1 | 38.8% (active)
65 | Cn1nc2c(c1C(=O)NCC1CC(Cc3cccc(F)c3)=NO1)CCCC2 (stereo not drawn) | -2% (inactive)
66 | O=C(O)c1ccc(Sc2ccc(Br)cc2)c([N+](=O)[O-])c1 | -1.52% (inactive)

Row | SMILES | activation
67 | Cc1cc(Nc2ccc3c(c2)OCO3)nc(Nc2ccc(N3CCOCC3)cc2)n1 | 12.3% (inactive)
68 | CCOC(=O)C1=NN=C2C(=O)N(c3ccccc3)C(=O)C12 (stereo not drawn) | 0.79% (inactive)
69 | Cn1c(=O)oc2cc(S(=O)(=O)N3CCCC(C(=O)N4CCOCC4)C3)ccc21 (stereo not drawn) | 11.4% (inactive)
70 | COc1ccc(C(=O)NCC2CCCN2S(=O)(=O)c2cccs2)cc1OC (stereo not drawn) | -1.78% (inactive)
71 | CC(=O)n1nc(-c2ccco2)nc1SCc1ccccc1 | 2.59% (inactive)
72 | CCN(CC)S(=O)(=O)c1ccc(C(=O)Nc2nc3ccc([N+](=O)[O-])cc3s2)cc1 | 2.56% (inactive)
73 | COc1cccc(NC2c3ccccc3C(=O)N2c2cccnc2)c1 (stereo not drawn) | 0.11% (inactive)
74 | O=C1CSc2ccc(C(=O)N3CCc4ccccc4C3)cc2N1 | -0.36% (inactive)
75 | CCN(CC)C(=O)CN(c1ccccc1)S(=O)(=O)c1ccc(C)cc1 | 4.39% (inactive)
76 | Cc1ccc(-c2nnc(SCC(=O)NCc3ccccc3Cl)nc2-c2ccc(C)cc2)cc1 | -2.15% (inactive)
77 | COc1ccc(-n2nc3c(c2NC(=O)c2c(F)cccc2F)CS(=O)(=O)C3)cc1 | -1.16% (inactive)
78 | CCN(CC)CCNC(=O)CNC(=O)c1nn(-c2ccc(OC)cc2OC)c(=O)c2ccccc12 | -4.28% (inactive)
79 | COc1ccc(-c2nc(Nc3ccccc3F)c3ccccc3n2)cc1OC | 8.64% (inactive)
80 | Cc1sc2c(c1C)c(=O)n(CCc1ccccc1)c(=O)n2CC(N)=O | -0.97% (inactive)
81 | Cc1ccc2nc(NC(=O)CCCN3C(=S)NC(C)(C)CC3C)sc2c1 (stereo not drawn) | 2.74% (inactive)
82 | CCC(=O)N1CCc2cc(S(=O)(=O)Nc3cccc(C)c3)ccc21 | -1.7% (inactive)
83 | NC(=O)C1CCN(S(=O)(=O)c2ccc3c(c2)OCC(=O)N3)CC1 | -1.83% (inactive)
84 | COCCCNC(=O)c1csc2c1CCCC2 | -6.29% (inactive)
85 | O=C(Nc1nc(-c2ccc(I)cc2)cs1)c1ccc(Cl)s1 | 4.72% (inactive)
86 | CC(=O)NCC(=O)N1CCC(c2nc(-c3ccncc3)ncc2-c2cccc(C)c2)CC1 | 0.35% (inactive)
87 | Cc1ccc(NC(=O)c2ccccc2F)c(Br)c1 | -2.79% (inactive)
88 | Cc1ccc(-n2ncc3c(=O)n(CC(=O)Nc4cccc(Cl)c4)cnc32)cc1C | -0.5% (inactive)
